What all share (design): scale not given: direction of the effect not stated beside the values
Assay [1] addresses Protein translocase subunit SecA (Escherichia coli (strain K12)) (UniProt P10408). In words: Assay to Identify E. coli SecA ATPase Inhibitors. The class given is functional. As to conditions: 30 µM.
For assay [2], the target named is T1, Ubiquitin-activating enzyme e1, putative (Leishmania donovani (strain BPK282A1)) (UniProt E9BSI1).
T1 sequence (whole entry): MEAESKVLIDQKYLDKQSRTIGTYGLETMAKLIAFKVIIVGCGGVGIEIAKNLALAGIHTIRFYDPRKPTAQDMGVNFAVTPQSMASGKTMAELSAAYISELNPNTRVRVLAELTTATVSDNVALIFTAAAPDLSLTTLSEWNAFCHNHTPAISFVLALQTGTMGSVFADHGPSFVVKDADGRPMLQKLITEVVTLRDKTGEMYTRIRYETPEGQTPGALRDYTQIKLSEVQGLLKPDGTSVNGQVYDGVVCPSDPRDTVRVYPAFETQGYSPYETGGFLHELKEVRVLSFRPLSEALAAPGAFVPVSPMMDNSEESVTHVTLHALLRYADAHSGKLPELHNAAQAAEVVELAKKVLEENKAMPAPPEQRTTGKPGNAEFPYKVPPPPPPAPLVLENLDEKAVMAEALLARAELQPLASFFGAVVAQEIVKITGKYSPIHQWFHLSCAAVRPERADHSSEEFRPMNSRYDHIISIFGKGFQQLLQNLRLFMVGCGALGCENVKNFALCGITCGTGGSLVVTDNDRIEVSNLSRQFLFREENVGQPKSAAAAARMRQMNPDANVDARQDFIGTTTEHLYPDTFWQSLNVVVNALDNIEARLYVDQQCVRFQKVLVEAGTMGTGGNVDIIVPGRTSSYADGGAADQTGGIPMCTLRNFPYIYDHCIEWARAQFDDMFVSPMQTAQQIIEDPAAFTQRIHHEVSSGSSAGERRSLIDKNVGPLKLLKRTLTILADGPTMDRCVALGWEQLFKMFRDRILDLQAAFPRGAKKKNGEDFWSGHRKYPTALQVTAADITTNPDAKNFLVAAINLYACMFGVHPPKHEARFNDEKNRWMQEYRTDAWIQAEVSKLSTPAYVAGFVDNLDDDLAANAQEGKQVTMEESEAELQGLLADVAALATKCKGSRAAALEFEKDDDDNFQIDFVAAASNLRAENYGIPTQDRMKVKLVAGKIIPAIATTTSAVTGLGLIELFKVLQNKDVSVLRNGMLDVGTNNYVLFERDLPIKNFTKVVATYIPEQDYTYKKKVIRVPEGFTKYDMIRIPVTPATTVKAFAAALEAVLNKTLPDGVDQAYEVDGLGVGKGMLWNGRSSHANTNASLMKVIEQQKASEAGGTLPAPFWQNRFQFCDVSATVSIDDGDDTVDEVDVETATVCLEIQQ
The assay is described as follows: Leishmania donovani Ubiquitin Activating Enzyme (LdE1). The class given is functional. As to conditions: 30 µM.

Assay [3] addresses AMP-activated protein kinase, AMPK (Homo sapiens) (UniProt P54646+O43741+P54619+Q9UGJ0+Q9Y478+Q13131+Q9UGI9). The assay is described as follows: AMP-dependent Kinase enzyme assay. An in vitro enzyme assay that detects ADP turnover that is directly proportional to AMPK activity. This uses naive AMPK that is activated during the assay with MK-8722. The class given is functional. To be noted: 30 µM.

Assay [4] addresses Sialic acid-binding Ig-like lectin 9 (Homo sapiens) (UniProt Q9Y336). The assay is described as follows: Hs-Siglec9 ALPHAscreen SOP 20170721. To be noted: 10 µM. (In general: Alpha assays give light when donor and acceptor beads are brought close together.)
For assay [5], the system named is Trypanosoma cruzi. The assay is described as follows: Trypanosoma cruzi phosphomannomutase and mannose-1-phosphate guanylyltransferase assay. Format: functional. As to conditions: 10 µM.
Assay [6] concerns the target T2, Arginase-2, mitochondrial (Homo sapiens) (UniProt P78540).
T2 sequence (whole entry): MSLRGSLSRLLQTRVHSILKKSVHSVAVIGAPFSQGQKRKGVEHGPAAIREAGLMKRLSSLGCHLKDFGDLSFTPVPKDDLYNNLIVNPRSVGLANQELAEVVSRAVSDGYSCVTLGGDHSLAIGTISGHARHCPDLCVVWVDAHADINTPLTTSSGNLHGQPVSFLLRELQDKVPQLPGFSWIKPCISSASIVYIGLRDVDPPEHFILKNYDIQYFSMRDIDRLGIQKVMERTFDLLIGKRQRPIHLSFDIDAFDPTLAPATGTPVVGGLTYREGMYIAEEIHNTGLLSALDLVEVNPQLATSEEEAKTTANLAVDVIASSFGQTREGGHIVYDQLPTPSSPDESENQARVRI
In words: in vitro enzyme assay to detect the production of urea directly proportional to the activity of Arginase II. Further: in the data most compounds retested in dose-response had high values. The class given is functional. As to conditions: 33.3 µM.

In assay [7] the target is T3, Proteasome subunit beta (Trypanosoma cruzi) (UniProt O96673).
T3 sequence (whole entry): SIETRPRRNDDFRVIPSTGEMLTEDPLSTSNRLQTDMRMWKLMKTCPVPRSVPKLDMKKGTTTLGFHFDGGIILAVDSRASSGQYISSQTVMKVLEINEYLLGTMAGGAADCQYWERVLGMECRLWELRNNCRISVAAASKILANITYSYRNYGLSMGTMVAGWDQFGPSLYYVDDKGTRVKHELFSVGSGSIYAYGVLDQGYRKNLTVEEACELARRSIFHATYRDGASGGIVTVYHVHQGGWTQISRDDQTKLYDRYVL
The assay is described as follows: Trypanosoma cruzi proteasome chymotrypsin-like activity (TcProtChymo) assay. Further: in the data most compounds retested in dose-response had high values. Format: functional. As to conditions: 9.37 µM.

The species named for assay [8] is Homo sapiens. The assay is described as follows: To identify inhibition of the IFN signalling (Jak-Stat) pathway via expression of an eGFP reporter gene under the control of an IFN-stimulated response element (ISRE) containing MxA promoter. The class given is functional. To be noted: 30 µM. (Reporter assays use an easily measured gene product as a stand-in for the process of interest.)

For assay [9], the target named is T4, Tyrosyl-tRNA synthetase, putative (Trypanosoma cruzi (strain CL Brener)) (UniProt Q4DSP6).
T4 sequence (whole entry): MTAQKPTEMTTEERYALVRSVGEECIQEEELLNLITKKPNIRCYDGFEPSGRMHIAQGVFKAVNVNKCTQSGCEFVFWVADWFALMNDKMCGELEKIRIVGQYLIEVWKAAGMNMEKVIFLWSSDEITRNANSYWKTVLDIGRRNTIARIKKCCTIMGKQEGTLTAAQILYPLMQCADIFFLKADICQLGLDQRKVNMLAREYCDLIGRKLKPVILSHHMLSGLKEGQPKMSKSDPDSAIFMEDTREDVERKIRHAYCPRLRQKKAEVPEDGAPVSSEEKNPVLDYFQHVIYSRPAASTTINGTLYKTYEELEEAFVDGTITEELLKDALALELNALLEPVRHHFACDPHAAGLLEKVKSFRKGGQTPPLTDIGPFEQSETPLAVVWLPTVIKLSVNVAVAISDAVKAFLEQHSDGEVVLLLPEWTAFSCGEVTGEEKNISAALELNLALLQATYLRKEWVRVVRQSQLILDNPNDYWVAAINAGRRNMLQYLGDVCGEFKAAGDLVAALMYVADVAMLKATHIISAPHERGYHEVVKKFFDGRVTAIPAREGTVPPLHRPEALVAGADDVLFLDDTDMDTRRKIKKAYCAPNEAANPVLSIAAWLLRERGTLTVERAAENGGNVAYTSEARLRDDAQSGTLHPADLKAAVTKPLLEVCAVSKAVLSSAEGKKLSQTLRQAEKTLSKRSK
In words: Trypanosoma cruzi tyrosyl tRNA synthetase (TcYRS) _High Tyrosine SOP. Further: in the data most compounds retested in dose-response had high values. Format: functional. As to conditions: 30 µM.

Assay [10] addresses T4, Tyrosyl-tRNA synthetase, putative (Trypanosoma cruzi (strain CL Brener)). The assay is described as follows: Trypanosoma cruzi tyrosyl tRNA synthetase (TcYRS) SOP. The class given is functional. To be noted: 30 µM.
Assay [11] concerns the target Chromo domain-containing protein 1 (Saccharomyces cerevisiae (strain ATCC 204508 / S288c) (Baker's yeast)) (UniProt P32657). The assay is described as follows: ScCHD-1 Enzyme Inhibition Assay. Further: in the data most compounds retested in dose-response had high values. To be noted: 30 µM. Format: functional.

For some of these results: Entries with a potency or affinity are not part of this list.

Sialic acid-binding Ig-like lectin 9 (Homo sapiens), sequence (Q9Y336 whole entry): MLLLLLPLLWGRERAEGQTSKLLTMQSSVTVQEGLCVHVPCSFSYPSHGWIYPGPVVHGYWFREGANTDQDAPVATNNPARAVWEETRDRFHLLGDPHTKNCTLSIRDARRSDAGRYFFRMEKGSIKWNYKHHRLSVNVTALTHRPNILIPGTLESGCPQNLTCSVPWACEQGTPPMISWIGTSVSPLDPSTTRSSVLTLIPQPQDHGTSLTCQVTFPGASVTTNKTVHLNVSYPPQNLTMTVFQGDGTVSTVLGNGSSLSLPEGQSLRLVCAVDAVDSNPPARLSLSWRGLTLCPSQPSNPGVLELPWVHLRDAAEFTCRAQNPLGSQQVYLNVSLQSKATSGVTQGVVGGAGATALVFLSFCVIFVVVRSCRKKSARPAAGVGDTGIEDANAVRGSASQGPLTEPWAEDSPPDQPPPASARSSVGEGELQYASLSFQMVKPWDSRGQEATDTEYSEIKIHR
Chromo domain-containing protein 1 (Saccharomyces cerevisiae (strain ATCC 204508 / S288c) (Baker's yeast)), sequence (P32657 whole entry, the tested form may be a part): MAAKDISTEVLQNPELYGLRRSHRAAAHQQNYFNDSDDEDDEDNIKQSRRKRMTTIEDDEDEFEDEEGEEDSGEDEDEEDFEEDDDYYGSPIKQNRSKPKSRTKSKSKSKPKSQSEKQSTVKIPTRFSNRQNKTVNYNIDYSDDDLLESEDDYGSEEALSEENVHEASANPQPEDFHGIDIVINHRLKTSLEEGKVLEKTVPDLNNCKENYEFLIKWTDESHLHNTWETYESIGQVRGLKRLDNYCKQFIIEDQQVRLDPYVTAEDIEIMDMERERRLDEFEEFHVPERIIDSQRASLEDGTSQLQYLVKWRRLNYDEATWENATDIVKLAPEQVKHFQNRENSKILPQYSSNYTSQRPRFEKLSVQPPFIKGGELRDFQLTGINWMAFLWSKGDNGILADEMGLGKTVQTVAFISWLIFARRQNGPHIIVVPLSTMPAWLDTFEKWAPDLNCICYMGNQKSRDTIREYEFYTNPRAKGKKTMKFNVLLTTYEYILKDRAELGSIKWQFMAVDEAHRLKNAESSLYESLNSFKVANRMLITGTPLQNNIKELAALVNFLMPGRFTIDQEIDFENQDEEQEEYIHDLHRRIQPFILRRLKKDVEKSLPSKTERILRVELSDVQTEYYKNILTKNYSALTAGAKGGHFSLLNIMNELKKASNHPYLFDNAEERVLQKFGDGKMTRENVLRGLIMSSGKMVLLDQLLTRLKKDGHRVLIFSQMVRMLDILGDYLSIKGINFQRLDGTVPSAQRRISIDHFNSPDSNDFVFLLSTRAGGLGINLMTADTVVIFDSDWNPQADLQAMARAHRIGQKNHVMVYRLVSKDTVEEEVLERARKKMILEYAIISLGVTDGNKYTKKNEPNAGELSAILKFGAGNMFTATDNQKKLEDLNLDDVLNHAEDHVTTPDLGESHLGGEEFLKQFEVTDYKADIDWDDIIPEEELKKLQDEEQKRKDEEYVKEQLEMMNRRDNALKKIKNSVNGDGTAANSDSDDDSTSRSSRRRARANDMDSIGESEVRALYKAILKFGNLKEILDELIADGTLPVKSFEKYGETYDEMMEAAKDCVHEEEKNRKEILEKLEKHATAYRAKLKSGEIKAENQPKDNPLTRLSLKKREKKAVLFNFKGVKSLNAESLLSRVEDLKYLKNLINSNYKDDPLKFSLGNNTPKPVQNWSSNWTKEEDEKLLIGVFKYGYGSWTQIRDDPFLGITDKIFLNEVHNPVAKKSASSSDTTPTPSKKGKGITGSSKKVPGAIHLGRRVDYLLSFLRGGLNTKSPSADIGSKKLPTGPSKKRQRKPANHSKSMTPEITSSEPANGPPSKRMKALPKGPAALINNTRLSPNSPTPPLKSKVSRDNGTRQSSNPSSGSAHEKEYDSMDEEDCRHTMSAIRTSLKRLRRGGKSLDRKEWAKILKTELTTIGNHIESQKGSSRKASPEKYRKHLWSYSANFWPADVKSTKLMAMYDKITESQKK
Protein translocase subunit SecA (Escherichia coli (strain K12)), sequence (P10408 whole entry): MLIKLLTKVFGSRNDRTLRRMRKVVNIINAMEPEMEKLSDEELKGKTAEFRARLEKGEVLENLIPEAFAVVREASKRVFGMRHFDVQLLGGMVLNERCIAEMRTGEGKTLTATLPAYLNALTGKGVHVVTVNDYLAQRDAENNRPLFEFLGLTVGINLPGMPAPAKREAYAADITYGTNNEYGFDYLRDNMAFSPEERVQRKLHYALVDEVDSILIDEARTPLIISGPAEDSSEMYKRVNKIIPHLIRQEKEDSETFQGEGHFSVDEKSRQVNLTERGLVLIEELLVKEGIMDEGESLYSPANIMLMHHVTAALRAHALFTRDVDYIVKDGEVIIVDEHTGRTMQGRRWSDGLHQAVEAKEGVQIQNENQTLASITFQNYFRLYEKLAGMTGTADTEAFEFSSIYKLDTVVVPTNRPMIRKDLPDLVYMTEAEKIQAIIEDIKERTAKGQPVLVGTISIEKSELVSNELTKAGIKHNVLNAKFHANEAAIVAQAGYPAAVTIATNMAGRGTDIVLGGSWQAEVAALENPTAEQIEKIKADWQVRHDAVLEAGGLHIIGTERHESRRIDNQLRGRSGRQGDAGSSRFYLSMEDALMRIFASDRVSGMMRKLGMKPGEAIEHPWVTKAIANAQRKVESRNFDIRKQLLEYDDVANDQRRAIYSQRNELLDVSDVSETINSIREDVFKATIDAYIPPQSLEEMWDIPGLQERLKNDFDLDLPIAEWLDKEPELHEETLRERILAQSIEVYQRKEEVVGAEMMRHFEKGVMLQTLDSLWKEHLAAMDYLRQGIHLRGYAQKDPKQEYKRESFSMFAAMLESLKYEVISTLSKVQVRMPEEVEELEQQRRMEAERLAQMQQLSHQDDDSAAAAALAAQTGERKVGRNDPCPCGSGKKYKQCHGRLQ

Consider `COCCN1C(=O)[C@]2(CC[C@@H]3CN(C(=O)NC4CCCC4)C[C@@H]32)N=C1C`, for which the Percent Effect in assay [1] was -2.35%; in [2], 8%; in assay [3], -3.34%; in [4], 5.66%; in assay [5], 4.83%; in assay [6] it was -52.5%. For the same compound, the Percent Effect in assay [7] is 6.84%; in assay [8], -7.18%; in assay [9] it was -7.29%; in assay [10] it was 10%; in [11] it was -9.58%.
On to `CCC1(CC)Cc2ccccc2-c2nc(CN(C)C)nc(O)c21`, for which the Percent Effect in [1] was -3.62%; in [2] it was 10.5%; in assay [3], 5%; in assay [4], 4.55%; in assay [5], 0.292%; in assay [6] it was -5.92%. Besides, the Percent Effect in [7] was 12.8%; in [8] it was 14.4%; in assay [9], 5.32%; in assay [10] it was 10.4%; in [11], -3.79%.
As to `Cc1cnc2c(S(=O)(=O)NCC3CCN(C4CC4)C3)cccc2c1` (stereo unspecified), the Percent Effect was -4.76% in assay [1]; -2.63% in assay [2]; -3.93% in [3]; -5.34% in [4]; 5.32% in [5]; -3.6% in [6]. Moreover, the Percent Effect in [7] is -7.53%; in [8], -27.5%; in assay [9], 11.3%; in [10], 6.17%; in [11], 6.25%.
Take `Cc1ccccc1CNC(=O)Cc1c(C)nc2cc(=O)[nH]n2c1C`: the Percent Effect in assay [1] is -2.72%; in assay [2] it was 13.2%; in assay [3] it was -32.1%; in [4], 17.4%; in assay [5] it was 4.13%; in [6], -4.21%. Besides, the Percent Effect in assay [7] was 4.18%; in [8], 2.25%; in [9], 9.31%; in assay [10] it was 17.1%; in assay [11], -11.1%.
On to `CCOCC(O)CN1CCN(C(=O)c2cccc(F)c2)CC1` (stereo unspecified), for which the Percent Effect is -1.53% in assay [1]; 2.7% in assay [2]; -2.77% in [3]; -2.18% in assay [4]; 7.92% in [5]; -2.86% in assay [6]. Also, the Percent Effect in assay [7] is 5.17%; in [8], 13.8%; in [9], 0.529%; in assay [10], -9.76%; in [11], -2.68%.
In the case of `COc1ccccc1C(O)CNC(=O)Nc1ncccc1C` (stereo unspecified), the Percent Effect is -3.85% in assay [1]; 12.7% in assay [2]; 3.4% in assay [3]; -8.4% in assay [4]; 6.52% in assay [5]; 0% in [6]. In addition, the Percent Effect in assay [7] is 8.27%; in assay [8] it was 16.1%; in assay [9], 5.42%; in assay [10] it was 16.5%; in assay [11] it was -4.09%.
Consider `Cc1csc(C2CCCCN2C(=O)CN(C)Cc2ccccc2)n1` (stereo unspecified), for which the Percent Effect in assay [1] was -1.2%; in assay [2], -1.27%; in assay [3], 11%; in assay [4] it was 7.48%; in [5], -1.33%; in assay [6] it was 3.23%. Moreover, the Percent Effect in [7] was 0.515%; in assay [8] it was -0.936%; in assay [9], 1.04%; in assay [10], 2.53%; in [11], 7.65%.
Take `CC(C)Oc1cc(N2C[C@@H](C)O[C@@H](C)C2)nc(N)n1`: the Percent Effect in [1] is -1.28%; in assay [2] it was 8.11%; in assay [3], -16.9%; in assay [4] it was -0.905%; in [5], 0%; in assay [6], -17.1%. Further, the Percent Effect in assay [7] was 12.8%; in [8], 3.78%; in [9], 10.1%; in [10], 12.2%; in assay [11], -1.35%.
Regarding `COc1ccc(C(=O)N2CCCC2c2ccco2)cc1OC` (stereo unspecified), the Percent Effect in assay [1] is 2.38%; in assay [2] it was 2.6%; in assay [3], -1.48%; in [4], -11.9%; in assay [5], -4.24%; in assay [6] it was -1.94%. In addition, the Percent Effect in assay [7] was 14.8%; in [8], 9.23%; in assay [9] it was 3.17%; in [10] it was 8.97%; in assay [11] it was -10.7%.
In the case of `Cn1cc(CN2CCN(Cc3nccn3C)CC2)cn1`, the Percent Effect in assay [1] was 1.49%; in assay [2] it was 10.8%; in assay [3], 7.76%; in assay [4], -5.51%; in assay [5], -8.31%; in [6], -1.24%. The Percent Effect in [7] was 7.12%; in [8] it was 43.3%; in [9] it was 0%; in assay [10] it was 1.24%; in [11], -4.77%.
For `COCC(=O)N1CC[C@H]2C[C@H](C)O[C@@H]2C1`, the Percent Effect in assay [1] is -3.06%; in [2] it was 13.3%; in assay [3], 4.66%; in assay [4], -5.49%; in [5], 4.53%; in assay [6], -2.56%. For the same compound, the Percent Effect was 17.4% in assay [7]; -11.4% in [8]; 7.45% in [9]; 14.1% in assay [10]; -3.21% in assay [11].
